Data from PubChem BioAssay (NCI).
The panel holds about 83,000 compounds, 20% with a hit somewhere; the sample as a whole holds those more often.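 96-well plates, one dose, 48 hours. Percent growth reported; active if below 10.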 Active and inactive are the calls of the source.

The compounds below were run on U251 CNS (assay: NCI-60 one-dose screen, 48 h (100 = growth as untreated, 0 = no growth, -100 = all killed)). Conditions: 10 µM unless noted.
Description: Growth inhibition of the U251 human tumor cell line is measured as a screen for anti-cancer activity. Cells are grown in 96 well plates and exposed to the test compound for 48 hours. Compounds are tested at a single concentration, which is 10^-5 M for most compounds. The reported endpoint is percent growth (GI% or GIPRCNT), where numbers from 0 - 100% represent growth inhibition, and numbers from -100% - 0 represent cell death. For example, a value of 40 represents 60% growth inhibition. A value of 0 means no net growth occurred over the course of the experiment. A value of -40 indicates 40% of cells at the beginning of the experiment died by the end of the experiment. A value of -100 means all cells are dead at the end of the experiment.
NCI-60 Human Tumor Cell Lines Screen was performed using the standard one-dose NCI protocol, which is described in more detail at https://dtp.cancer.gov/discovery_development/nci-60/default.htm.
Compounds with GIPRCNT values below 10 were considered active. Activity score was based on GIPRCNT using the following formula: […]
Score is 0 for GIPRCNT values of 100 or above, 50 for GIPRCNT values of 0, and 100 for GIPRCNT values of -100.
For `Cc1nc2cc(Nc3nc(NCCN)nc(Nc4ccc(F)cc4)n3)ccc2n1Cc1ccccc1`, the growth was 77.4% (inactive). In the case of `O=C(O)c1ccccc1Oc1cc(-c2ccco2)nc(OCCBr)n1`, the growth is reported as 98.3% (inactive). With `CC(=O)Nc1ccc(S(=O)(=O)N/N=C\c2ccc(Cl)c(Cl)c2)cc1` the growth was 95.5% (inactive). With `COc1ccc(/C=C/C(=O)N2CCC(O)CC2)cc1OC1CCCC1` the growth was 93% (inactive). With `COc1ccc2nc(-n3nc(C)cc3C)c(-n3nc(C)cc3C)nc2c1` the growth was 106% (inactive). With `O=C1C(N2CCOCC2)=Cc2cccc3cccc1c23` the growth was 92.8% (inactive). For `O=C(C[Si](CC(=O)c1cccc(C(F)(F)F)c1)CC(=O)c1cccc(C(F)(F)F)c1)c1cccc(C(F)(F)F)c1`, the growth was 51.6% (inactive). `COC(=O)c1c2c(c(C)[n+]([O-])c1C)C(=O)C=C(NCc1ccc(F)c(Cl)c1)C2=O` was tested, and the growth was -21.7% (active). `Cc1cc[n+](CCc2ccccc2)cc1` was tested, and the growth was 97.2% (inactive). With `Cc1ccc(S(=O)(=O)N2CCc3ccc(O)c4c3C2Cc2ccc3c(c2-4)OCO3)cc1` (stereo not given) the growth was 12.7% (inactive). With `O=C1/C(=C/c2ccc(Cl)cc2)N=C(c2ccccc2)N1CCc1cccs1` the growth was 44.5% (inactive). In the case of `O=[N+]([O-])c1ccc(C=C2C(Cl)=C(Cl)C(Cl)=C2Cl)cc1`, the growth is reported as 20.1% (inactive). `CCOC(=O)c1cnn(CC(O)c2ccc(F)cc2)c1NC(=O)Nc1ccccc1F` (stereo not given) was tested, and the growth was 97.8% (inactive). `Oc1cccc(Nc2nc(-c3ccccn3)cs2)c1` was tested, and the growth was 101% (inactive). For `CC1=CN2C(=NC3=C(CCCC/C3=C\c3ccccc3)C2c2ccccc2)S1` (stereo not given), the growth was 96.5% (inactive). With `NS(=O)(=O)c1ccc(C(=O)N/N=C(\CS(=O)(=O)c2ccccc2)c2cc3cc(Br)ccc3o2)cc1` the growth was 96.1% (inactive). In the case of `COc1cc(-c2nc3ccccc3o2)cc(CN2CCN(c3ccccc3)CC2)c1O`, the growth is reported as 52.6% (inactive). `O=C1CCC(N2Cc3c(C#CCCCNC(=O)c4cc5c(o4)C(=O)c4ccccc4C5=O)cccc3C2=O)C(=O)N1` (stereo not given) was tested, and the growth was -27.7% (active). In the case of `O=C1OCC2=C1C(c1ccc3c(c1)OCO3)CC(=O)N2c1cccc(Cl)c1` (stereo not given), the growth is reported as 99.9% (inactive). With `CC(=O)OC[C@H](O)[C@@]1(O)CC[C@H]2[C@@H]3CCC4=CC(=O)CC[C@]4(C)[C@H]3[C@@H](O)C[C@@]21C` the growth was 111% (inactive). With `COc1cc2nc(SCc3cc(OC)c(OC)c(OC)c3)n(-c3ccccc3OC)c(=O)c2cc1OC` the growth was 86.8% (inactive). For `CC(C)(C)[Si](C)(C)OC1[C@@H](COC(=O)NC(=O)CCl)O[C@@H](n2cnc3c(N)ncnc32)[C@H]1O[Si](C)(C)C(C)(C)C` (stereo not given in full), the growth was 53.2% (inactive). With `Cc1ccc(S(=O)(=O)N(c2ccc(Cl)cc2)c2ccc(Br)cc2C(=O)O)cc1` the growth was 95.8% (inactive). With `COc1cc2cc(Oc3ccc(NC(=O)Nc4ccc(Cl)c(C(F)(F)F)c4)cc3)c(C)nc2cc1OCCN1CCCCC1` the growth was -76.4% (active). In the case of `Oc1ccc2ccccc2c1C1NN=C(c2ccccc2)S1` (stereo not given), the growth is reported as 19.4% (inactive). `CN1CCc2c(Sc3ccc(C(=O)NO)cc3)c3ccccc3n2C1` was tested, and the growth was 23.8% (inactive). In the case of `Cc1nn(CC(=O)O)c2c1C(=O)CC(C)(C)C2`, the growth is reported as 119% (inactive). For `COc1cc(/C=C/c2cc(/C=C/c3ccc(O)c(OC)c3)n(-c3ccccc3)n2)ccc1O`, the growth was 1.47% (active). For `Cn1c(=O)c2c(-c3ccccc3F)n(-c3ccc4c(c3)OCO4)cc2n(C)c1=O`, the growth was 92.1% (inactive). `CC(C)OC1=C(Cl)C(=O)c2ccccc2C1=O` was tested, and the growth was 57.4% (inactive). In the case of `COc1ccc(/C=C2\Oc3cc(C)c(Cl)cc3C2=O)cc1OC`, the growth is reported as 96.8% (inactive). `Cc1nc(NN)c([N+](=O)[O-])c(NN)n1` was tested, and the growth was 102% (inactive). For `CN1CCN(c2nc(-c3ccncc3)nc3sc4c(c23)CCCCCC4)CC1`, the growth was 63.5% (inactive). With `N#CCCN1CCN(CCC#N)C1=S` the growth was 101% (inactive). In the case of `COc1cc(/C=C2\C(=O)Nc3ccccc32)cc(OC)c1O`, the growth is reported as 47% (inactive). For `CCC(C)[C@H]1O[C@]2(CC[C@@H]1C)C[C@@H]1C[C@@H](C/C=C(\C)[C@@H](OC3C[C@H](OC)C(O[C@H]4C[C@H](OC)[C@@H](O)[C@H](C)O4)[C@H](C)O3)[C@@H](C)/C=C/C=C3\CO[C@@H]4[C@H](O)C(C)=C[C@@H](C(=O)O1)[C@]34O)O2` (stereo not given in full), the growth was 31.5% (inactive). `COc1ccc(Nc2[nH]n(C3=Nc4ccccc4Sc4ccccc43)c(=O)c2C#N)cc1` was tested, and the growth was 67% (inactive). In the case of `Nc1cc(Br)c(-c2nnc(CCC(=O)c3nc4ccccc4[nH]3)o2)c(Br)c1`, the growth is reported as 68.2% (inactive). With `O=C1CCC(N2C(=O)c3cccc(NCCOCCOCCNC(=O)c4cc5c(o4)C(=O)c4ccccc4C5=O)c3C2=O)C(=O)N1` (stereo not given) the growth was -42% (active). `CCCCCCCCCCCCCCCC[N+]1(C)CCOCC1` was tested, and the growth was -84.8% (active).
